# TrxR1 substrate = is turned over as a substrate by rat TrxR1; purified TrxR1 substrate turnover, NADPH consumption readout; Potency, µM (titrated, usually from 114 µM), for the others: at the highest dose activity change, negative = substrate turnover; hit rate 0.01% among 390,000; note: nearly all actives have a fitted effect of over 50% in size
#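 Rat TrxR1, dispensed at 90 nM, was prereduced with 400 uM NADPH (final) for 5 min at ~22 deg C, then incubated with compound 15 min before 400 uM selenite. A first-read NADPH fluorescence drop versus no-compound background flagged substrates.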
# Anesthetic bind = binds horse apoferritin like a general anesthetic; apoferritin/1-aminoanthracene competitive binding, fluorescence; P02791; Potency, µM (titrated, usually from 77.5 µM), inactives show at the highest dose activity change, negative = displacement, most hits filed as inhibitors; hit rate 0.074% among 350,000; AID 485281; note: nearly all actives have a fitted effect of over 20% in size
# Target sequence (P02791 2-175 limits assumed): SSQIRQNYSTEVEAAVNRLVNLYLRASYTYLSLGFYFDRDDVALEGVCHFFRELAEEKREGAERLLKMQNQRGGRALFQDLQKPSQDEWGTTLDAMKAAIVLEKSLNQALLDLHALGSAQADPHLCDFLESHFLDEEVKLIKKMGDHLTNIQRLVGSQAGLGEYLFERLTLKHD
#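 Concentration-response curves derived by four-parameter Hill fitting of normalized fluorescence, where compounds displaced 1-AMA from 10 uM horse apoferritin following a brief 10 min room-temperature incubation; propofol titration acted as positive control.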
# TrxR1 inh = blocks rat thioredoxin reductase 1; O89049; hit rate 1% among 390,000; recombinant rTrxR1, NADPH fluorescence consumption, selenite substrate; Potency, µM (titrated, usually from 114 µM), for inactives: at the highest dose activity change, negative = inhibition, actives largely listed as inhibitors; note: nearly all actives have a fitted effect of over 65% in size
#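 Rat TrxR1 (90 nM in the dispensed reagent) was pre-reduced with 400 uM NADPH for 5 min at room temperature, then incubated with compound for 15 min. After 400 uM selenite was added, NADPH fluorescence (Ex 340/Em 450 nm) was followed for 8 min.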
# GALK inh = galactokinase (human) inhibition | Purified GALK, Kinase-Glo residual ATP luminescence | Potency, µM (titrated, usually from 57.5 µM), for inactives: top-dose activity change, negative = inhibition, usual class: inhibitors | hit rate 0.007% among 270,000
# Target sequence (P51570 whole entry, looked up): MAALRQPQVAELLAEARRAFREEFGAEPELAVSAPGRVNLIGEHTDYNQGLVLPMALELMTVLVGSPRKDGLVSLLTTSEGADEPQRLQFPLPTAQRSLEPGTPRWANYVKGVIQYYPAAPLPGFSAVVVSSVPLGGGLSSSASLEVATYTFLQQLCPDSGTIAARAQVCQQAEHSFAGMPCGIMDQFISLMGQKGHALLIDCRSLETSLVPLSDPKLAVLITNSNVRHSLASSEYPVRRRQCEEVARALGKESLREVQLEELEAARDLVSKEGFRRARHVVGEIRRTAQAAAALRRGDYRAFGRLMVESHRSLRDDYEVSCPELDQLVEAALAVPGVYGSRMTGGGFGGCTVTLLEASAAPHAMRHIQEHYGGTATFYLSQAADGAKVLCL
#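 5 nM enzyme, 35 uM ATP, 100 uM galactose, 20 mM HEPES pH8.0, 5 mM MgCl2; 1 h RT; residual ATP by Kinase-Glo Plus luminescence, qHTS format.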
# IDH1 R132H inh = blocks human mutant IDH1 R132H enzyme; O75874; IDH1-R132H enzyme, NADPH consumption, diaphorase/resazurin fluorescence; Potency, µM (top dose mostly 76.6 µM), without a hit: top-dose activity change, negative = inhibition, hits mostly inhibitors; hit rate 0.093% among 390,000; AID 602179; note: nearly all actives have a fitted effect of over 65% in size
#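 IDH1-R132H (0.5 ug/mL) preincubated 30 min with compound, then NADPH (0.016 mM) and alpha-KG (2 mM) added; 80 min at RT, pH 7.5. Remaining NADPH coupled via diaphorase/resazurin to fluorescence (540/590 nm); concentration-response curves normalized to no-enzyme control.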
# PKM2 act = increases activity of human pyruvate kinase M2; purified PKM2, Kinase-Glo ATP luminescence, activation; response scale: 0% is enzyme alone, no compound; hit rate 0.34% among 260,000; Potency, µM (doses to about 57.5 µM), for inactives: top-dose activation, most hits filed as activators; note: nearly all actives have a fitted effect of over 55% in size
#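 Purified hPK-M2 (>95% pure) converted ADP (0.1 mM final) to ATP with 0.5 mM PEP in 50 mM imidazole pH7.2, KCl, MgCl2, Tween 20, BSA; 1 h at room temperature. ATP detected by Kinase-Glo luminescence.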
# * marks the source's active call; other numbers are inactive results; ? = inconclusive; · = no result given; [ ] = another dose, or the depositor's remark. Rows were chosen to be rich in hits. Some 1.3% of all compounds tested hit in one or more screens of this group. Calls come from the whole dose curve; as a rule, active = well fitted curve in the direction sought with a large enough effect; inconclusive = small, poorly fitted or top-dose-only effect, or another doubt; inactive = no such curve, though single readings can be large; an effect the other way counts as inactive or inconclusive. % is set by controls: 0 for no effect and ±100 for the full control effect; potency is the fitted concentration of half-maximal effect.
SMILES,TrxR1 substrate,Anesthetic bind,TrxR1 inh,GALK inh,IDH1 R132H inh,PKM2 act
Cc1csc(NC(=O)/C=C/c2ccco2)n1,-13%,-7%,?,0%,4%,9%
CC1Cc2ccccc2N1C(=O)CSC1=NCCS1 (configuration not stated),-5%,?,7%,7%,6%,-2%
CCn1c(SCC(=O)Nc2sc3c(c2C#N)CCCC3)nnc1-c1ccco1,1%,?,1%,1%,5%,-8%
Cc1ccc2nc(N(CCCN(C)C)C(=O)c3ccc(S(=O)(=O)N(C)C)cc3)sc2c1,3%,-8%,4%,0%,1%,4%
CCOC(=O)c1cccc(NC(=O)CCS(=O)(=O)c2cccs2)c1,-4%,-11%,22µM*,-2%,1%,1%
Cc1ccc(/C=C/C(=O)N2CCN(Cc3ccccc3)CC2)o1,-9%,-7%,45µM*,-1%,0%,13%
Oc1ccc(Nc2nc(-c3ccc4ccccc4c3)cs2)cc1,·,-21%,·,-4%,·,-12%
COc1cc(OC)c(C=CC(=O)c2ccccc2O)c(OC)c1,-8%,·,13%[57.1 µM],·,7%,·
COc1ccc(C)cc1S(=O)(=O)NCC(c1cccs1)S(=O)(=O)c1ccc(C)cc1 (configuration not stated),-2%[57.1 µM],2%,10%[57.1 µM],·,-8%,·
Cc1cc2ccccn2c1C(=O)c1ccc([N+](=O)[O-])cc1[N+](=O)[O-],-1%[57.1 µM],3%,3.2µM*,7%,7%,-2%
COc1ccccc1C(=O)Nc1ccccc1C(=O)OCc1cc(=O)n2ccsc2n1,0%[57.1 µM],6%,6%[57.1 µM],·,13%,·
C1=C(c2ccccc2)Nc2ncnn2C1c1ccccc1 (configuration not stated),21%,·,32µM*,·,19%,·
CCOc1ccc(CNC(=O)CCCn2c(=O)c3cccn3c3ccccc32)cc1,-2%,-23%,32%,·,-13%,·
Cc1cccc(CS(=O)(=O)c2ncc(Cl)c(C(=O)Nc3nc4ccc(F)cc4s3)n2)c1,5%,?,3.2µM*,·,16%,·
CCOC(=O)Nc1ccc(/C=C/c2ccnc3ccccc23)cc1,3%,·,12%[0.0914 µM],·,·,·
CCOc1ccccc1NC(=O)CSc1nc2ccccc2c2nc(CCn3cncc3C)nn12,-5%[57.1 µM],?,8%[57.1 µM],·,17%,·
NC1=NC(=O)/C(=C\c2ccc(-c3ccccc3[N+](=O)[O-])o2)S1,-7%,·,?,·,·,·
COc1ccc(S(=O)(=O)N(CC(=O)Nc2cc(Cl)ccc2C)Cc2ccccc2)cc1OC,-4%,80%,12%,·,8%,·
O=C(CCl)Nc1c2c(nn1-c1ccccc1)CSC2,-3%,-6%,13µM*,-2%,4%,·
Cc1cc(C)c2c(/C=C/c3ccc(N(C)C)cc3)ccnc2c1,-7%,·,-1%,·,·,·
NC(=O)c1c(NC(=O)CSc2nnc(-c3ccco3)n2-c2ccccc2)sc2c1CCC2,-14%,22µM*,?,2%,0%,11%
Cc1ccc(N2C(=O)[C@@H]3[C@H](C2=O)[C@H]2C=CC=NN2[C@@H]3C(=O)Nc2ccccc2)cc1,6%[57.1 µM],-13%,7%[57.1 µM],-3%,4%,?
COc1cccc(CNC(=O)c2c3c(nc4ccccc24)C(=O)N(C2CCCCC2)C3)c1,-2%[57.1 µM],?,10%[57.1 µM],·,-14%,·
O=Cc1ccc(/C=C2\C=Cc3ccccc32)cc1,4%,·,-16%,·,·,·
O=C(COC(=O)c1ccccc1O)NC12CC3CC(CC(C3)C1)C2,-8%,·,-10%,·,2%,·
SMILES,TrxR1 substrate,Anesthetic bind,TrxR1 inh,GALK inh,IDH1 R132H inh,PKM2 act
Nc1nnc(SCc2ccccc2Cl)s1,-7%,11µM*,-7%,1%,5%,1%
COc1ccc(-n2ccc(=O)c3c2CCCC3=O)cc1,-4%,-8%,3%,4%,-1%,28µM*
O=C(CSc1nnc(SCc2ccccc2)s1)N/N=C/C=C\c1ccco1,-2%,-21%,45µM*,0%,7%,?
CC(C)c1ccc(OCC(=O)Nc2ccc(S(=O)(=O)Nc3ncccn3)cc2)cc1,4%,1%,1%,·,12%,·
COC(=O)c1ccc(-c2ccc(/C=N/N3C(=O)C4C5C=CC(C6CC56)C4C3=O)o2)cc1 (configuration not stated),21%,?,20µM*,2%,-1%,-3%
COc1ccc(NC(=S)N/C(=N/S(=O)(=O)c2ccc(C)cc2)c2ccccc2)cc1,-2%,-9%,22µM*,-2%,6%,-10%
O=S(=O)(c1ccc2c(c1)OCCO2)N1CCC(n2nnc3cc(F)ccc32)CC1,-1%,-10%,16%,-2%,2%,8.9µM*
N#CCCn1cc(C=C(C#N)C#N)c(-c2ccc(-c3ccccc3)cc2)n1,16%,-10%,79µM*,-2%,6%,-17%
Cc1ccc(-n2nc(-c3ccco3)cc2C(=O)O)c(C)c1,-3%,-12%,-37%,11%,2%,28µM*
COc1ccc(NC(=O)c2ccc(Cl)nc2)cc1S(=O)(=O)N1CCOCC1,-1%,·,7%,·,12%,·
COc1ccc(CC(=O)Nc2ccc(-c3nc4ccccc4s3)cc2Cl)cc1OC,-17%[57.1 µM],-19%,-19%[57.1 µM],·,17%,·
CCOc1ccc(C(Nc2cccnc2)c2cc(Cl)c3cccnc3c2O)cc1 (configuration not stated),9%[11.4 µM],-11%,2.8µM*,8%,7%,0%

# Screens from PubChem BioAssay.
